# According to the antibiotic and cytotoxicity screens of Wong et al. (2023):
# The campaign covered roughly 39,000 compounds. About 3,300 (8.5%) were called active. This excerpt belongs to a sample that is enriched for actives.
# Tested on: HepG2
# Experiment: cytotoxicity call (relative viability < 0.9)
# Settings: 10 µM
row,SMILES,cytotoxicity call
1,CO[C@H]1CN(C)C(=O)c2cc(NC(=O)C3CC3)ccc2OC[C@H](C)N(C(=O)CN2CCOCC2)C[C@@H]1C,inactive
2,C[C@@H]1CCCCO[C@@H](CN(C)C(=O)CCCN(C)C)[C@@H](C)CN([C@H](C)CO)C(=O)c2cc(N(C)C)ccc2O1,inactive
3,c1ccc(Cn2c(-c3ccc(OC[C@H](C4CCNCC4)n4c(-c5ccccc5)nc5ccccc54)cc3)nc3ccccc32)cc1,active
4,C[C@H](CO)N1C[C@H](C)[C@@H](CN(C)Cc2ccc3c(c2)OCCN3C)OCc2ccccc2-c2c(n(C)c3ccccc23)C1=O,inactive
5,C[C@H](CO)N1C[C@H](C)[C@H](CN(C)S(C)(=O)=O)Oc2ccc(NC(=O)CCC(F)(F)F)cc2CC1=O,inactive
6,C[C@H]1CCCCO[C@H](CN(C)C(=O)Nc2cccc3ccccc23)[C@@H](C)CN([C@@H](C)CO)C(=O)c2cc(NC(=O)c3ccncc3)ccc2O1,inactive
7,Cc1ccc(S(=O)(=O)N(C)C[C@@H]2Oc3c(NS(=O)(=O)c4cn(C)cn4)cccc3C(=O)N([C@@H](C)CO)C[C@@H]2C)cc1,inactive
8,C[C@H]1CCCCO[C@H](CN(C)S(=O)(=O)c2ccc(Cl)cc2)[C@@H](C)CN([C@@H](C)CO)C(=O)c2cc(NC(=O)Nc3ccc4c(c3)OCO4)ccc2O1,active
9,C[C@H](CO)N1C[C@H](C)[C@@H](CN(C)Cc2ccc(C(F)(F)F)cc2)OCCCC[C@H](C)Oc2ccc(NS(=O)(=O)c3cccs3)cc2C1=O,inactive
10,C[C@H]1CN([C@@H](C)CO)C(=O)c2cc(NS(C)(=O)=O)ccc2O[C@H]1CN(C)S(=O)(=O)c1ccc(Cl)cc1,inactive
11,COc1ccc(cc1)CN1C[C@]2(CN(C2)C(=O)Cc2ccncc2)c2c([nH]c3cc(ccc23)OC)[C@@H]1CO,inactive
12,C=CCC[C@H](Cc1ccc(F)cc1)C(=O)O[C@@H](CNC(=O)[C@@H](CC=C)CC(=O)N[C@@H](CO)Cc1ccccc1)c1ccccc1,inactive
13,C[C@@H]1CN([C@@H](C)CO)C(=O)Cc2cc(NC(=O)Cc3ccccc3)ccc2O[C@@H]1CN(C)S(=O)(=O)c1ccc(F)cc1,inactive
14,C[C@@H]1CCCCO[C@H](CN(C)S(C)(=O)=O)[C@@H](C)CN([C@H](C)CO)C(=O)c2cc(NC(=O)Nc3ccc(C(F)(F)F)cc3)ccc2O1,inactive
15,C[C@@H]1CN([C@@H](C)CO)C(=O)c2cc(NC(=O)Cc3cn(C)c4ccccc34)ccc2O[C@@H]1CN(C)Cc1ccc(Cl)c(Cl)c1,active
16,C[C@@H]1CN([C@@H](C)CO)C(=O)c2cc(C#CCc3ccccc3)cnc2O[C@H]1CN(C)C(=O)C1CCOCC1,inactive
17,COc1ccc(NC(=O)N(C)C[C@@H]2OCCCC[C@H](C)Oc3ccc(NC(=O)Nc4ccc(C(F)(F)F)cc4)cc3C(=O)N([C@@H](C)CO)C[C@@H]2C)cc1,inactive
18,CC1OC(OC2C(Oc3cc(O)c4c(=O)cc(-c5ccc(O)cc5)oc4c3)OC(CO)C(O)C2O)C(O)C(O)C1O (stereo unspecified),inactive
19,C[C@@H](O)CC1=C[C@H]([C@@H](C)O)OC1=O,inactive
20,C[C@@H]1CN([C@H](C)CO)C(=O)c2cc(C#CCc3ccccc3)cnc2O[C@H]1CN(C)C(=O)Cc1cccnc1,inactive
21,O=C1OC(c2cc(I)c(O)c(I)c2)(c2cc(I)c(O)c(I)c2)c2ccccc21,inactive

row,SMILES,cytotoxicity call
1,C[C@@H]1CN([C@@H](C)CO)C(=O)c2cc(N(C)C)ccc2O[C@@H](C)CCCCO[C@@H]1CN(C)C(=O)Nc1ccc(C(F)(F)F)cc1,active
2,COC(=O)[C@H](Cc1ccccc1)N1CC(/C=C/C2CC2)=C[C@@H]1[C@@H](O)CCn1cc(-c2ccc(C(=O)NO)s2)nn1,inactive
3,O=C(O)C=Cc1ccc(Cn2ccnc2)cc1,active
4,Cn1nc(-c2ccccn2)nc2c(=O)n(C)c(=O)nc1-2,active
5,C[C@@H]1CCCCO[C@H](CN(C)Cc2ccc3c(c2)OCO3)[C@@H](C)CN([C@H](C)CO)C(=O)c2cc(NC(=O)c3ccccc3)ccc2O1,inactive
6,Cc1cc(=O)oc2c(O)c(O)ccc12,active
7,Cc1ccc(S(=O)(=O)NCC[C@@H]2CC[C@@H](NS(=O)(=O)c3ccccc3Cl)[C@@H](CO)O2)cc1,inactive
8,C[C@@H]1CN([C@H](C)CO)C(=O)Cc2cc(NC(=O)Nc3ccc4c(c3)OCO4)ccc2O[C@@H]1CN(C)Cc1ccc(C(F)(F)F)cc1,active
9,N#CCNC(=O)CN1C(=O)c2ccccc2C1=O,inactive
10,O=C(C[C@H]1CC[C@H]2[C@@H](COC[C@H](O)CN2C(=O)Nc2ccc(C(F)(F)F)cc2)O1)NCCc1ccncc1,inactive
11,O=C(C1=C[C@H](c2csc3ccccc23)C[C@H](OCc2ccc(CO)cc2)O1)N1CCN(Cc2ccccc2)CC1,inactive
12,COc1cc2c(cc1OC)CN(C(=O)[C@H]1[C@@H]3C(=O)O[C@@H](c4ccccc4)[C@@H](c4ccccc4)N3[C@@H](c3ccccc3OCCO)[C@]13C(=O)Nc1ccc(C#CC4=CCCCC4)cc13)CC2,inactive
13,C[C@H](CO)N1C[C@H](C)[C@@H](CN(C)CC2CCCCC2)OCCCC[C@H](C)Oc2ccc(NC(=O)c3ccncc3)cc2C1=O,inactive
14,Cn1c(=O)c2cc(S(=O)(=O)N3CCOCC3)ccc2n(C)c1=O,inactive
15,Cc1ccc(S(=O)(=O)N2C[C@H](O)COC[C@@H]3O[C@H](CC(=O)NCCCN(C)C)CC[C@H]32)cc1,inactive
16,O=C(NCCN1CCOCC1)c1ccc(Cl)c(S(=O)(=O)N2CCOCC2)c1,inactive
17,C[C@@H]1CN([C@H](C)CO)C(=O)Cc2cc(NC(=O)Nc3ccc(C(F)(F)F)cc3)ccc2O[C@@H]1CN(C)Cc1ccc(C(F)(F)F)cc1,active
18,CCC(CO)NCCNC(CC)CO.Cl.Cl (stereo unspecified),inactive
19,C[C@H]1CCCCO[C@H](CN(C)Cc2ccncc2)[C@@H](C)CN([C@@H](C)CO)C(=O)c2cc(NC(=O)Nc3cccc4ccccc34)ccc2O1,inactive
20,Cl.Cl.OCCN1CCN(CCCN2c3ccccc3Sc3ccc(C(F)(F)F)cc32)CC1,active
21,C[C@@H]1CN([C@H](C)CO)S(=O)(=O)c2ccc(C3=CCCCC3)cc2O[C@@H]1CN(C)C(=O)C1CCOCC1,inactive

row,SMILES,cytotoxicity call
1,NC(=O)COc1ccccc1,inactive
2,C[C@@H]1CCCCO[C@H](CN(C)C(=O)c2ccccc2)[C@@H](C)CN([C@H](C)CO)C(=O)c2cc(NS(=O)(=O)c3ccc(F)cc3)ccc2O1,inactive
3,COc1ccc(CN(C)C[C@H]2OCCCC[C@@H](C)Oc3ccc(NC(=O)Nc4c(C)noc4C)cc3C(=O)N([C@H](C)CO)C[C@@H]2C)cc1,inactive
4,O=C(C[C@@H]1C[C@H]2c3cc(NS(=O)(=O)c4ccc(F)cc4)ccc3O[C@H]2[C@H](CO)O1)NCc1cccc(F)c1,inactive
5,C[C@@H]1CN([C@H](C)CO)C(=O)Cc2cc(NC(=O)CCC(F)(F)F)ccc2O[C@H]1CN(C)Cc1ccc(C(F)(F)F)cc1,active
6,COc1cccc(S(=O)(=O)Nc2ccc3c(c2)[C@@H]2C[C@H](CC(=O)NC4CCCCC4)O[C@@H](CO)[C@@H]2O3)c1,inactive
7,CC12CCC3c4ccc(O)cc4CCC3C1CCC2=O (stereo unspecified),inactive
8,C[C@@H]1CN([C@H](C)CO)C(=O)c2cc(NC(=O)C3CCCCC3)ccc2O[C@@H](C)CCCCO[C@H]1CN(C)C(=O)Nc1ccccc1,inactive
9,Cc1cc2nc3c(=O)[nH]c(=O)nc-3n(C[C@H](O)[C@H](O)[C@H](O)COP(=O)(O)O)c2cc1C,inactive
10,C[C@@H]1CN([C@H](C)CO)C(=O)c2cc(NC(=O)CCC(F)(F)F)ccc2O[C@@H](C)CCCCO[C@@H]1CN(C)S(=O)(=O)c1ccc(F)cc1,inactive
11,COc1cccc(S(=O)(=O)Nc2ccc3c(c2)OC[C@@H](C)N(C(=O)Cc2cccnc2)C[C@@H](C)[C@@H](OC)CN(C)C3=O)c1,inactive
12,C[C@@H]1CCCCO[C@@H](CN(C)C(=O)NC2CCCCC2)[C@H](C)CN([C@@H](C)CO)C(=O)c2cc(NC(=O)Nc3cccc4ccccc34)ccc2O1,inactive
13,O=C(C[C@H]1CC[C@@H]2[C@H](COC[C@@H](O)CN2Cc2cc(F)ccc2F)O1)N[C@@H]1CCN(Cc2ccccc2)C1,active
14,COc1ccc(CCN2C(=O)[C@@]3(c4ccc([N+](=O)[O-])cc4)CC(=O)N(C4CCCCC4)[C@@H]3c3ccc(CO)cc32)cc1,inactive
15,COc1nn(C)cc1C(=O)Nc1ccon1,inactive
16,COc1ccc(S(=O)(=O)N(C)C[C@@H]2OCCCC[C@H](C)Oc3ccc(NS(=O)(=O)c4ccc(Cl)cc4)cc3C(=O)N([C@H](C)CO)C[C@@H]2C)cc1,active
17,C[C@@H]1CN([C@@H](C)CO)C(=O)c2cccc(NC(=O)Nc3cccc4ccccc34)c2O[C@H]1CN(C)S(=O)(=O)c1ccc(OC(F)(F)F)cc1,active
18,COc1ccc(cc1)CN1C[C@]2(CN(C2)C(=O)Cc2ccncc2)c2c([nH]c3cc(ccc23)OC)[C@H]1CO,inactive
19,COc1ccc(NC(=O)Nc2ccc3c(c2)C(=O)N([C@H](C)CO)C[C@@H](C)[C@@H](CN(C)CC2CCCCC2)OCCCC[C@H](C)O3)cc1,active
